PubChem BioAssay (NCI)
The panel holds about 83,000 compounds, 20% with a hit somewhere; the sample as a whole holds those more often.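 48-hour exposure, single concentration, 96-well plates; percent growth endpoint where 0 means no net growth. Active: below 10.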 Activity calls are given as the source filed them.

Tested on: HL-60(TB) leukemia
Assay: NCI-60 one-dose screen, 48 h (100 = growth as untreated, 0 = no growth, -100 = all killed)
Conditions: 10 µM unless noted

| SMILES | growth |
| --- | --- |
| CN(C)C(CNc1oc(-c2cccc3ccccc23)nc1C#N)c1ccco1 (stereo not given) | 74.1% (inactive) |
| COc1cc(-c2nc3ccc(C)cc3[nH]2)ccc1OCC(=O)N=Nc1c(O)[nH]c2ccc(Cl)cc12 | -55.6% (active) |
| COc1cccc(-c2nc3sccn3c2-c2ccnc(NCCN3CCCN(C)S3(=O)=O)n2)c1 | 105% (inactive) |
| CCC(=O)OCc1cccc(OC)c1 | 53.7% (inactive) |
| C=CCNC(=S)NN | 119% (inactive) |
| CS(=O)(=O)Nc1cc(-c2ccc3ncnc(Nc4cccc(Cl)c4F)c3c2)cnc1Cl | 80.1% (inactive) |
| O=C(Nc1ccccc1O)c1ccccc1Nc1ccnc(C(F)(F)F)c1 | 68.3% (inactive) |
| Nc1nc2c(ncn2[C@@H]2O[C@H](CS)[C@@H](O)[C@H]2O)c(=O)[nH]1 | 101% (inactive) |
| Cc1ccc(-c2c3c(N)nc(-c4cccnc4)nc3nc3c2c(C)nn3-c2ccccc2)cc1 | 95.6% (inactive) |
| CC(=O)Oc1csc(N(C(C)=O)c2cc(C(=O)O)cc(C(=O)O)c2)n1 | 113% (inactive) |
| N#Cc1c(-c2ccccc2)c(C#N)c2c(C#N)c(N)nn2c1N | -17.2% (active) |
| O=[N+]([O-])c1ccc(S(=O)(=O)N2CCN(c3ccnc4cc(Cl)ccc34)CC2)c([N+](=O)[O-])c1 | 75.7% (inactive) |
| CC(CCCC(=O)O)c1ccoc1 (stereo not given) | 97.6% (inactive) |
| NC(=O)c1cccc(-c2ccccc2N2CCCCC2)c1 | 95.3% (inactive) |
| COc1cc(C(=O)O)c(O)c(C(C)(C)C)c1 | 106% (inactive) |
| CCOC(=O)c1ccc(NC(=O)NC2=NCCS2)cc1 | 13.5% (inactive) |
| CC1=NNC(=O)C1C (stereo not given) | 124% (inactive) |
| C=C(Cl)C(=NC(C)(C)C)Nc1ccccc1C | 43.3% (inactive) |
| C[C@H]1C[C@@H](n2cnc3c(N)nccc32)[C@H](O)[C@@H]1O | 80.5% (inactive) |
| CCN(CC)CCCC(C)N=C(C1=C(C(=NC(C)CCCN(CC)CC)c2cccc(OC)c2)C(=O)NC1=O)c1cccc(OC)c1 (stereo not given) | -49.3% (active) |

| SMILES | growth |
| --- | --- |
| CSc1nn2c(-c3ccc4ccccc4c3)ccnc2c1C#N | 14.1% (inactive) |
| Cc1cc(C(C)(CC(C)C)c2ccc(O)c(C)c2)ccc1O | 106% (inactive) |
| Cn1cnc2nc[nH]c2c1=S | 108% (inactive) |
| CCc1c(C)c2ccc(OCC(=O)N=Nc3c(O)[nH]c4ccccc34)c(C)c2oc1=O | -22.3% (active) |
| O=C(NC(=S)Nc1ccccn1)c1ccccc1 | 95.8% (inactive) |
| CCNCC(C)(C)O | 102% (inactive) |
| O=C1OC(Oc2ccccc2)(c2ccccc2)c2ccccc21 (stereo not given) | 83.8% (inactive) |
| C(=N/Nc1ncc(-c2cc3cc(-c4ccccc4)ccc3o2)s1)/c1cccs1 | 96.4% (inactive) |
| N#Cc1nn(-c2ccccn2)c(N)c1C#N | 96.1% (inactive) |
| CNS(=O)(=O)Nc1nccc(Cc2c(C)c3ccc(Oc4ncccn4)cc3oc2=O)c1F | 27.9% (inactive) |
| O=C1c2cc3c(cc2-c2c1c1cc(F)c(F)cc1c(=O)n2C[C@H](O)CO)OCO3 | -16.4% (active) |
| CCN(CC)c1ccc(/C=C/c2cc(C)c3ccccc3n2)cc1 | 59.1% (inactive) |
| Cc1ccccc1OCC(O)COc1ccccc1C | 128% (inactive) |
| O=C(CN1N=C(c2ccc(F)cc2)CCC1=O)Nc1nc2ccccc2s1 | 8.9% (active) |
| CN1CCN(c2cc(F)c(NC3=C(Cl)C(=O)c4ncccc4C3=O)c(F)c2)CC1 | -26.4% (active) |
| CC1(C)CC2(C)OC2C2(C1)N=NC(=Nc1ccccc1)O2 (stereo not given) | 85.2% (inactive) |
| CCCN1CN2C(=O)N3CN(CCC)CN4C(=S)N(C1)C2C34 (stereo not given) | 95% (inactive) |
| Cn1cc(-c2csc(-c3cccc(F)c3)n2)c2cccnc21 | 2.72% [100 µM] (active) |
| CC1O[C@@H]2C[C@@](O)([C@H]1O)n1c3ccccc3c3c4c(c5c6ccccc6n2c5c31)C(=O)NC4=O (stereo not given in full) | 66.6% (inactive) |
| OC1Cc2ccccc2C1 | 100% (inactive) |
